PLAP act – PLAP enzyme activators, biochemical, luminescence, HTS. Alkaline phosphatase, placental type (Homo sapiens), P05187. purified PLAP enzyme, luminescent substrate read-out; active compounds read high. activation fold at 20 µM. 96,000 tested, 1.2% active. AID 696, 2007; in the data active = activation fold above about 2
CYP2C9 act – human CYP2C9 activators, primary screen, biochemical, luminescence | recombinant CYP2C9, luciferin-H conversion; active compounds read high; factor 1 = untreated enzyme, 0 = blocked | activation factor at 5 µM | 96,000 tested, 1.4% active | AID 1024, 2008;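 active = activation factor of 2 or more for CYP2C9 at a 5 µM dose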;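 note: 0 = sulfaphenazole-blocked wells and 1 = vehicle-only wells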
CYP2C9 inh – blockers of cytochrome P450 2C9 activity – biochemical, luminescence, ADME assay, primary screen | 96,000 tested, 20% active | AID 777, 2007 | CYP2C9 Supersomes, luciferin-H conversion | inhibition, % at 5 µM;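 active = blocking of liver enzyme CYP2C9 beyond about 50% at 5 µM, limit read from the data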
CYP2C19 act – human CYP2C19 activators, primary screen, biochemical, luminescence; Cytochrome P450 2C19 (Homo sapiens), P33261; recombinant CYP2C19, luciferin-H EGE luminescence; active compounds read high; 0 = fully inhibited enzyme, 1 = untreated enzyme; activation factor at 5 µM; 96,000 tested, under 10 active;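 active = activation factor of at least 2 at 5 µM in the primary screen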;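 note: 0 = wells with 2.5 mM tranylcypromine and 1 = vehicle-only wells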
Target sequence (P33261 whole entry, looked up): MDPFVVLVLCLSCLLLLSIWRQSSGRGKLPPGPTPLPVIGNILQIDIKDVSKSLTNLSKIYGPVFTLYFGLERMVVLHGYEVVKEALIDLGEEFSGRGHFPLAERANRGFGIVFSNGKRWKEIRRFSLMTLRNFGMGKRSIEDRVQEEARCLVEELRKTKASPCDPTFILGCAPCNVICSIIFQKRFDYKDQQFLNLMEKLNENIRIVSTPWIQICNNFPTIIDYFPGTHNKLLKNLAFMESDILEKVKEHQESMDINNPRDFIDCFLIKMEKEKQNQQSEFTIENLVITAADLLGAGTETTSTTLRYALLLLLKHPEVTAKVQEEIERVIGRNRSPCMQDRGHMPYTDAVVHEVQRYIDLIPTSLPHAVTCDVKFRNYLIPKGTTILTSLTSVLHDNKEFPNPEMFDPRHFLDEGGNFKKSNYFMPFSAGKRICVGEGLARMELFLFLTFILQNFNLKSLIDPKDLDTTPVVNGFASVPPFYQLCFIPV
CYP2C19 inhib – blockers of cytochrome P450 2C19 activity – biochemical, luminescence, ADME assay, primary screen; CYP2C19 Supersomes, luciferin-H EGE luminescence, 30 min; inhibition, % at 5 µM; 96,000 tested, 21% active; AID 778, 2007;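 active = CYP2C19 inhibition above a set limit at 5 µM in the primary screen, cut at about 50% in these data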;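 note: plate controls were negative control wells for no effect and 2.5 mM tranylcypromine positive control for full effect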
* marks the source's active call; other numbers are inactive results. Only some compounds are listed: those with a hit (about 31% of all), similar ones and a draw of the others.

SMILES | PLAP act | CYP2C9 act | CYP2C9 inh | CYP2C19 act | CYP2C19 inhib
Cc1nnc2sc(-c3cccc(NC(=O)c4cccnc4)c3)nn12 | 0.9 | 1 | 2.4 | 1 | 0.6
Cc1nc2nc(C)c(CCC(=O)N3CCOCC3)c(C)n2n1 | 1 | 0.9 | 9.9 | 1 | -0.3
O=C(c1ccc2snnc2c1)N1CCN(c2ccccn2)CC1 | 0.8 | 0.9 | 8.8 | 0.3 | 71.2*
O=c1c2c3nc4ccccc4nc3n(Cc3ccccc3)c2ncn1Cc1ccco1 | 1.1 | 0.4 | 60.9* | 0.9 | 14.4
CCCC(=O)N(c1ccc(OCC)cc1)C1C=CS(=O)(=O)C1 (stereo not drawn) | 1 | 0.5 | 46.5 | 0.4 | 63.2*
CCc1nccn1C(=O)c1cnn2c(C(F)F)cc(-c3ccccc3)nc12 | 1.1 | 0.9 | 9.4 | 1 | 4.0
CCn1c(COc2cccc(C)c2)nnc1SCC(=O)Nc1cccc(C(=O)OC)c1 | 0.8 | 0.4 | 56.4* | 0.7 | 31.6
CC(C)OC(=O)Cn1cnc2ccc(Br)cc2c1=O | 1.1 | 0.6 | 38.3 | 0.3 | 68.1*
CCn1cc(Br)c(C(=O)Nc2ccc(C(=O)OC(C)C)cc2)n1 | 1.4 | 0.9 | 13.9 | 0.3 | 74.9*
Cc1cccc(OCC(=O)Nc2ccc3c(c2)OCCO3)c1 | 0.7 | 0.4 | 57.9* | 0.3 | 70.1*
O=S(=O)(NCC1CCCO1)c1ccc(Br)s1 (stereo not drawn) | 1 | 1.1 | -14.9 | 0.3 | 71.0*
Cc1cccc(Cc2c(C)nc3c(C(=O)NCc4ccco4)cnn3c2C)c1 | 1 | 0.4 | 56.5* | 0.5 | 50.2*
CCOC(=O)c1c(=O)n(O)c2ccc(C)cc2[n+]1[O-] | 0.9 | 1.2 | -18.4 | 1.2 | -15.4
CC1(C)NC(=O)N(CC(O)COc2ccc(-c3ccc(C#N)cc3)cc2)C1=O (stereo not drawn) | 0.8 | 1.1 | -5.1 | 0.9 | 9.6
O=C(CCC(=O)NNC(=O)Nc1ccc(Cl)cc1)NCc1ccccc1 | 1 | 0.9 | 11.3 | 1 | 2.8
O=c1oc2ccccc2cc1-c1csc(Cc2nc(-c3ccc(Br)cc3)cs2)n1 | 1 | 0.3 | 70.0* | 0.4 | 61.2*
Cc1cc(C)n(-c2ccc(C(=O)Nc3ccccc3N3CCOCC3)cc2)n1 | 1.3 | 0.8 | 18.6 | 0.9 | 12.5
CC(C)n1nnnc1SCC(=O)N1CCOCC1 | 1 | 1 | 0.4 | 1 | 4.8
CCCCSc1nc2c(c(=O)[nH]c(=O)n2C)n1CCc1ccccc1 | 1.1 | 1 | 2.1 | 1 | -0.1
O=C(c1cccs1)N1CCCc2ccccc21 | 0.9 | 0.6 | 37.1 | 0.4 | 63.6*
NC(=O)NC(c1ccccc1)c1ccccc1F (stereo not drawn) | 1.1 | 0.9 | 6.1 | 0.3 | 72.1*
Cc1ccccc1-n1ncc2c(SCC(=O)N3c4ccccc4CC3C)ncnc21 (stereo not drawn) | 1.1 | 0.4 | 61.5* | 0.7 | 34.4
CCNc1nc(Oc2ccc(Cl)cc2Cl)cc(C(F)(F)F)n1 | 1.1 | 0.4 | 62.9* | 1.1 | -5.2
Cc1nn(Cc2ccc(C(=O)Nc3nccs3)cc2)c(C)c1Cl | 1.3 | 0.9 | 7.8 | 1 | 0.7
O=C(Nc1ncc2c(n1)-c1ccccc1OC2)c1ccccc1Cl | 0.9 | 0.7 | 30.3 | 0.9 | 13.9
SMILES | PLAP act | CYP2C9 act | CYP2C9 inh | CYP2C19 act | CYP2C19 inhib
CC1=CC(=O)N(c2cccc(C(F)(F)F)c2)C1c1ccc(Cl)cc1 (stereo not drawn) | 1 | 0.6 | 40.0 | 0.3 | 70.1*
CCOC(=O)CNC(=O)CSc1nnc(Cn2c(=O)sc3ccccc32)n1-c1ccccc1C | 1.4 | 0.7 | 28.5 | 0.9 | 5.0
Cc1cccc(C(=O)N2CCCCCC2)c1 | 0.8 | 0.7 | 29.8 | 0.5 | 52.1*
COc1cccc(C2NC(CCSC)(C(=O)O)C3C(=O)N(C(C)C)C(=O)C23)c1O (stereo not drawn) | 1.1 | 1 | -2.0 | 1.1 | -14.6
CN(C)C(=O)c1cn(-c2ccccc2)nc1-c1cccs1 | 1 | 1.1 | -10.7 | 1.1 | -9.5
CCOC(=O)c1sc2ncnc(NCC(c3cccs3)N(C)C)c2c1C (stereo not drawn) | 1.5 | 0.9 | 8.8 | 0.4 | 57.8*
COc1cccc(C(=O)N(Cc2nc(-c3cccc(C)c3)no2)C(C)C)c1OC | 1.6 | 0.2 | 81.8* | 0.3 | 74.4*
O=C(c1ccccc1Cl)N(C(=O)c1ccccc1Cl)c1nccc(-c2cccs2)n1 | 1 | 0.2 | 76.8* | 0.6 | 35.3
Cc1cc(N2C(=O)CC(N3CCN(C(c4ccccc4)c4ccccc4)CC3)C2=O)no1 (stereo not drawn) | 1.5 | 0 | 97.8* | 0.2 | 78.3*
CC1=C(C(=O)NC2CCCC(C)C2C)C2(CCCCC2)OC1=O (stereo not drawn) | 1 | 0.9 | 10.0 | 0.8 | 17.8
O=C(NC(c1ccccc1)c1ccccc1)c1ccc(S(=O)(=O)C(F)F)cc1 | 0.9 | 0.8 | 20.4 | 1.1 | -8.3
COc1ccccc1NC(=O)N(Cc1ccc2c(c1)OCO2)Cc1nc2ccccc2c(=O)[nH]1 | 1.2 | 1 | 0.2 | 1 | 2.7
Cc1nc2ccc(S(=O)(=O)NCC(=O)N3CCOCC3)cc2s1 | 1 | 1 | 3.0 | 0.9 | 8.9
O=C(O)c1cccc(NC(=S)NC(=O)C(c2ccccc2)c2ccccc2)c1 | 1.2 | 0.2 | 81.6* | 1 | -3.7
CCn1c(CNc2ccccc2Cl)nnc1SCC(=O)NCc1ccccc1 | 0.9 | 0.8 | 19.8 | 0.9 | 9.4
Cc1nc(CCNC(=O)c2ccccc2)cs1 | 1 | 0.9 | 12.9 | 0.6 | 43.8
O=C1C(C=NCCCN2CCCC2=O)=C(O)c2ccccc21 | 1 | 1 | -0.9 | 0.9 | 6.5
O=C(C1CC1)N1CCc2cc(Br)cc(S(=O)(=O)NCC3COc4ccccc4O3)c21 (stereo not drawn) | 1.4 | 0.4 | 58.7* | 0.1 | 91.2*
COc1ccc(NC(=O)CNCCC2=CCCCC2)cc1 | 1.1 | 1.2 | -16.9 | 0.7 | 29.1
CCOC(=O)CSCC(NC(=O)OC(C)(C)C)C(=O)OCC (stereo not drawn) | 1 | 0.9 | 5.8 | 0.8 | 21.4
Cc1cccc(-c2nnc(SCC#N)n2-c2ccccc2)c1 | 1.1 | 0.6 | 35.6 | 0.5 | 51.4*
COc1ccc2nc(COC(=O)c3ccco3)c(C(C)=O)[n+]([O-])c2c1 | 1 | 0.8 | 24.2 | 0.9 | 12.4
COC(=O)C1CCN(C(=O)CCCOc2ccccc2)CC1 | 1.4 | 0.9 | 13.0 | 0.1 | 87.1*
CCn1c(COc2cccc(OC)c2)nnc1SCC(=O)Nc1cccc(OC)c1 | 1.7 | 0.4 | 63.7* | 0.2 | 82.4*

Screens (PubChem BioAssay)
